Here are results for ten compounds from PubChem BioAssay (NCI).

The nature of test [1]: NCI Yeast Anticancer Drug Screen. Data for the rad50 strain (AID 155).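 Note: 0% = growth of vehicle-only cultures of the same strain.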 The settings on record: S. cerevisiae rad50 strain growth inhibition, active compounds read high. A digest of the protocol: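 Vehicle-treated cultures provide the reference for the growth inhibition reported for compound-exposed, repair-deficient yeast.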
Test [2] is described as follows: NCI Yeast Anticancer Drug Screen. Data for the mec2-1 strain (AID 157). The settings on record: S. cerevisiae mec2-1 strain, active compounds read high. A digest of the protocol: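 Readout is yeast growth inhibition, normalised to vehicle-treated controls, in the mec2-1 strain exposed to compound.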
Test [3] is described as follows: NCI Yeast Anticancer Drug Screen. Data for the sgs1 mgt1 strain (AID 161).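 Note: 0% = growth of cultures given vehicle only.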 The settings on record: S. cerevisiae sgs1 mgt1 strain, active compounds read high. A digest of the protocol: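 Compounds are added to genetically altered yeast, and growth is compared with cultures given vehicle alone to give percent inhibition.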
Test [4] in a line: NCI Yeast Anticancer Drug Screen. Data for the cln2 rad14 strain (AID 165).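 Note: 0% = growth equal to vehicle treated cultures.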 The settings on record: S. cerevisiae cln2 rad14 strain, active compounds read high. The method, boiled down:
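Relative to vehicle controls, growth inhibition of compound-treated cln2 rad14 yeast was recorded.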

Test [5] in a line: NCI Yeast Anticancer Drug Screen. Data for the bub3 strain (AID 167). The settings on record: S. cerevisiae bub3 mutant strain, active compounds read high. The method, boiled down:
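Mutant yeast screening strain plus compound; vehicle-treated cultures serve as the 0% inhibition reference.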

The nature of test [6]: NCI Yeast Anticancer Drug Screen. Data for the mlh1 rad18 strain (AID 175). The settings on record: S. cerevisiae mlh1 rad18 strain growth inhibition, active compounds read high. The method, boiled down: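 Test agents were incubated with a yeast strain of defined genotype (DNA damage repair defect). Inhibition of growth was derived by comparison with vehicle-exposed cultures.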

Setting [7] is: at 5.0 µM (retest, dose inferred, filed as 0.5).
The mark [8] stands for this setting: at 50.0 µM (retest, dose inferred, filed as 5.0).

The structures appear in SMILES notation. About 79,000 compounds went through this panel and 15% of them were active in at least one assay; those are over-represented in the sample as a whole. A number with no mark means an inactive call. Calls of active or inactive are those of the source. Cut-off read from the data, not from the text of the source: active = growth inhibition above about 70%; inactive = the rest.

As to `CN(C)C(=S)[S][Hg][c]1ccccc1`, the growth inhibition is 64% in test [1] (setting [7]); 87% (active) in test [1] (setting [8]); 91.3% (active) in test [1] (at 50.0 µM); 69% in test [2] (setting [7]); 75% (active) in test [2] (setting [8]); 93.4% (active) in test [2] (at 50.0 µM). The growth inhibition in test [3] (setting [7]) was 101% (active); in test [3] (setting [8]), 99% (active); in test [3] (at 50.0 µM), 93.7% (active); in test [4] (setting [7]), 54%; in test [4] (setting [8]), 99% (active); in test [4] (at 50.0 µM), 92.8% (active). Further, the growth inhibition was 101% (active) in test [5] (setting [7]); 100% (active) in test [5] (setting [8]); 92.1% (active) in test [5] (at 50.0 µM); 52% in test [6] (setting [7]); 70% (active) in test [6] (setting [8]); 91.5% (active) in test [6] (at 50.0 µM).

For `[Cl][Sn]([Cl])([c]1ccccc1)[c]1ccccc1.c1ccc2nc(-c3ccc4ccccc4n3)ccc2c1`, the growth inhibition in test [1] (setting [7]) was 16%; in test [1] (setting [8]), 97% (active); in test [1] (at 50.0 µM) it was 84% (active); in test [2] (setting [7]) it was 16%; in test [2] (setting [8]) it was 98% (active); in test [2] (at 50.0 µM) it was 96% (active). Also, the growth inhibition is 32% in test [3] (setting [7]); 97% (active) in test [3] (setting [8]); 75.3% (active) in test [3] (at 50.0 µM); 6% in test [4] (setting [7]); 96% (active) in test [4] (setting [8]); 45.1% in test [4] (at 50.0 µM). The growth inhibition was 5% in test [5] (setting [7]); 96% (active) in test [5] (setting [8]); 59.6% in test [5] (at 50.0 µM); 23% in test [6] (setting [7]); 96% (active) in test [6] (setting [8]); 93.2% (active) in test [6] (at 50.0 µM).

`Nc1nc2ncnc(N)c2nc1-c1ccc(N(CCCl)CCCl)cc1`: the growth inhibition in test [1] (setting [7]) was -2%; in test [1] (setting [8]), 46%; in test [1] (at 50.0 µM) it was 55.7%; in test [2] (setting [7]), -3%; in test [2] (setting [8]), 38%; in test [2] (at 50.0 µM) it was 46%. Besides, the growth inhibition in test [3] (setting [7]) was -3%; in test [3] (setting [8]) it was 54%; in test [3] (at 50.0 µM), 85.4% (active); in test [4] (setting [7]), 6%; in test [4] (setting [8]) it was 18%; in test [4] (at 50.0 µM), 16.4%. Moreover, the growth inhibition in test [5] (setting [7]) is -1%; in test [5] (setting [8]), 40%; in test [5] (at 50.0 µM) it was 13.7%; in test [6] (setting [7]), -5%; in test [6] (setting [8]), 35%; in test [6] (at 50.0 µM) it was 68.8%.

For the compound `Cc1cc([N+](=O)[O-])c2ccccc2[n+]1[O-]`, the growth inhibition is 99% (active) in test [1] (setting [7]); 99% (active) in test [1] (setting [8]); 99.1% (active) in test [1] (at 50.0 µM); 100% (active) in test [2] (setting [7]); 100% (active) in test [2] (setting [8]); 99.5% (active) in test [2] (at 50.0 µM). Also, the growth inhibition is 99% (active) in test [3] (setting [7]); 99% (active) in test [3] (setting [8]); 48.6% in test [3] (at 50.0 µM); 100% (active) in test [4] (setting [7]); 100% (active) in test [4] (setting [8]); 58.4% in test [4] (at 50.0 µM). Moreover, the growth inhibition is 99% (active) in test [5] (setting [7]); 99% (active) in test [5] (setting [8]); 99.2% (active) in test [5] (at 50.0 µM); 100% (active) in test [6] (setting [7]); 100% (active) in test [6] (setting [8]); 49.8% in test [6] (at 50.0 µM).

As to `CCC[CH2][Sn]1([CH2]CCC)[O]C(=O)c2cccnc2[S]1`, the growth inhibition was 40% in test [1] (setting [7]); 95% (active) in test [1] (setting [8]); 78.4% (active) in test [1] (at 50.0 µM); 38% in test [2] (setting [7]); 97% (active) in test [2] (setting [8]); 78.3% (active) in test [2] (at 50.0 µM). Also, the growth inhibition was 55% in test [3] (setting [7]); 97% (active) in test [3] (setting [8]); 77% (active) in test [3] (at 50.0 µM); 31% in test [4] (setting [7]); 94% (active) in test [4] (setting [8]); 62.5% in test [4] (at 50.0 µM). Moreover, the growth inhibition in test [5] (setting [7]) is 44%; in test [5] (setting [8]), 97% (active); in test [5] (at 50.0 µM), 83.5% (active); in test [6] (setting [7]) it was 51%; in test [6] (setting [8]), 97% (active); in test [6] (at 50.0 µM), 79.8% (active).

In the case of `CC[CH](C)[Sn](=[O])[c]1ccccc1` (stereo not given), the growth inhibition in test [1] (setting [7]) is 15%; in test [1] (setting [8]), 95% (active); in test [1] (at 50.0 µM), 81.1% (active); in test [2] (setting [7]), 28%; in test [2] (setting [8]), 93% (active); in test [2] (at 50.0 µM) it was 80.7% (active). Also, the growth inhibition in test [3] (setting [7]) was 16%; in test [3] (setting [8]), 93% (active); in test [3] (at 50.0 µM), 21.9%; in test [4] (setting [7]), 15%; in test [4] (setting [8]), 90% (active); in test [4] (at 50.0 µM), 28.1%. For the same compound, the growth inhibition was 10% in test [5] (setting [7]); 96% (active) in test [5] (setting [8]); 20.9% in test [5] (at 50.0 µM); 11% in test [6] (setting [7]); 95% (active) in test [6] (setting [8]); 75.8% (active) in test [6] (at 50.0 µM).

For the compound `O=C1c2ccccc2CCC1Br` (stereo not given), the growth inhibition is -20% in test [1] (setting [7]); 99% (active) in test [1] (setting [8]); 99% (active) in test [1] (at 50.0 µM); 11% in test [2] (setting [7]); 99% (active) in test [2] (setting [8]); 99.1% (active) in test [2] (at 50.0 µM). In addition, the growth inhibition in test [3] (setting [7]) was -3%; in test [3] (setting [8]) it was 98% (active); in test [3] (at 50.0 µM) it was 99.2% (active); in test [4] (setting [7]) it was -18%; in test [4] (setting [8]), 99% (active); in test [4] (at 50.0 µM), 98.6% (active). For the same compound, the growth inhibition was -27% in test [5] (setting [7]); 99% (active) in test [5] (setting [8]); 98.7% (active) in test [5] (at 50.0 µM); -13% in test [6] (setting [7]); 99% (active) in test [6] (setting [8]); 99% (active) in test [6] (at 50.0 µM).

For the compound `C[C@]12CC[C@H](OC3OC(CO)C(O)C(O)C3O)C[C@H]1CC[C@@H]1[C@@H]2CC[C@]2(C)[C@@H](C3=CCOC3=O)CC[C@]12O` (stereo not given in full), the growth inhibition was 7% in test [1] (setting [7]); 4% in test [1] (setting [8]); -11.2% in test [1] (at 50.0 µM); 6% in test [2] (setting [7]); -2% in test [2] (setting [8]); -6.9% in test [2] (at 50.0 µM). Also, the growth inhibition is -17% in test [3] (setting [7]); -2% in test [3] (setting [8]); 6.4% in test [3] (at 50.0 µM); -11% in test [4] (setting [7]); -35% in test [4] (setting [8]); 13.1% in test [4] (at 50.0 µM). In addition, the growth inhibition in test [5] (setting [7]) was -22%; in test [5] (setting [8]), 7%; in test [5] (at 50.0 µM), -38.5%; in test [6] (setting [7]), 6%; in test [6] (setting [8]), 21%; in test [6] (at 50.0 µM) it was 49.6%.

`COC12C(COC(N)=O)C3=C(C(=O)C(C)=C(N)C3=O)N1CC1C2N1C` (stereo not given): the growth inhibition in test [1] (setting [7]) was 10%; in test [1] (setting [8]), 74% (active); in test [1] (at 50.0 µM), 43.6%; in test [2] (setting [7]), 16%; in test [2] (setting [8]) it was 84% (active); in test [2] (at 50.0 µM) it was 44.6%. Further, the growth inhibition in test [3] (setting [7]) is 16%; in test [3] (setting [8]), 77% (active); in test [3] (at 50.0 µM) it was 55.7%; in test [4] (setting [7]) it was 1%; in test [4] (setting [8]), 77% (active); in test [4] (at 50.0 µM) it was 38.4%. The growth inhibition in test [5] (setting [7]) is 5%; in test [5] (setting [8]), 55%; in test [5] (at 50.0 µM), 31%; in test [6] (setting [7]) it was 34%; in test [6] (setting [8]), 92% (active); in test [6] (at 50.0 µM) it was 75.8% (active).

Turning to `CCCCCc1cc(OC(=O)CCCN(CC)CC)c2c(c1)OC(C)(C)[C@@H]1CCC(C)=C[C@@H]21`, the growth inhibition in test [1] (setting [7]) is 79% (active); in test [1] (setting [8]) it was 97% (active); in test [1] (at 50.0 µM) it was 87% (active); in test [2] (setting [7]) it was 30%; in test [2] (setting [8]) it was 98% (active); in test [2] (at 50.0 µM), 91% (active). Further, the growth inhibition in test [3] (setting [7]) is 63%; in test [3] (setting [8]), 99% (active); in test [3] (at 50.0 µM), 89.7% (active); in test [4] (setting [7]), 49%; in test [4] (setting [8]), 98% (active); in test [4] (at 50.0 µM), 90% (active). In addition, the growth inhibition in test [5] (setting [7]) was 27%; in test [5] (setting [8]), 99% (active); in test [5] (at 50.0 µM) it was 87.8% (active); in test [6] (setting [7]), 74% (active); in test [6] (setting [8]), 97% (active); in test [6] (at 50.0 µM), 91.7% (active).
